Screening results deposited in PubChem by The Scripps Research Institute Molecular Screening Center.
Sampled rows, rich in hits. Any-hit rate of the full collection: about 2.3%.
CHRM1 antagonist – human M1 muscarinic receptor antagonists, primary screen, CHO-K1 cells, Fluo-8 calcium fluorescence, 1536-well; AID 588852, 2011; inhibition, % at 3 µM; actives 1.3% (n = 360,000); CHO-K1 hM1, ACh EC80 antagonist; Muscarinic acetylcholine receptor M1 (Homo sapiens), P11229;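 active = percent inhibition above its own plate's cutoff, namely the mean of that plate's compound wells plus 3 SD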;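 note: peak over basal fluorescence ratio during 140 s after agonist addition; 0% = ACh EC80 plus DMSO and 100% = DMSO alone without agonist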
Target sequence (P11229 whole entry, looked up): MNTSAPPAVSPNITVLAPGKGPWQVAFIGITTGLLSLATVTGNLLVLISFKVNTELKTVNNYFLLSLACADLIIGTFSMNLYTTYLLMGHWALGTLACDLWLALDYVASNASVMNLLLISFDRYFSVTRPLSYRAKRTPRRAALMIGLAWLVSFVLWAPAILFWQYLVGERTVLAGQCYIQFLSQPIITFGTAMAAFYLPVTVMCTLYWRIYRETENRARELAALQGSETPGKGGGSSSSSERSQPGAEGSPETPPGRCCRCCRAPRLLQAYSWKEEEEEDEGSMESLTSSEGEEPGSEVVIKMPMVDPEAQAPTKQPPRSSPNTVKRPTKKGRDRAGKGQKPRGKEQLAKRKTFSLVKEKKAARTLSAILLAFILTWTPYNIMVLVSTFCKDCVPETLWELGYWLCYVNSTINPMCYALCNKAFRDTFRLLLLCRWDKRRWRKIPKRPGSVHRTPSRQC
M1 PAM parental – nonselective calcium activators in parental CHO-K1 cells, primary screen, counter-screen for M1 PAM project, cell-based, Fluo-8 calcium fluorescence, full deck, 1536-well; ATP EC20; 0% at ATP EC20, 100% at ATP max; activation, % at 3 µM; actives 0.02% (n = 360,000);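 active = activation above the run cutoff, the mean activation of all test compounds plus 3 SD, cut at about 40% in these data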;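 note: peak over basal fluorescence ratio in a 140 s read after ATP addition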
CHO-K1 Ca antag – nonselective inhibitor or artifact in parental CHO-K1 cells. ATP-induced calcium, Fluo-8 fluorescence. inhibition, % at 3 µM. actives 0.6% (n = 360,000);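 active = inhibition above a per-plate cutoff, the plate's mean sample inhibition plus 3 SD, cut at about 24% in these data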;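 note: 0% = DMSO plus EC80 ATP and 100% = DMSO alone without ATP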
CHRM1 agonist – human M1 muscarinic receptor agonists, primary screen, Fluo-8 calcium fluorescence, CHO-K1 cells, HTS. CHO-K1 hM1, agonist mode; 0% DMSO, 100% acetylcholine EC100. activation, % at 3 µM. actives 0.33% (n = 360,000);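 active = activation above the run's mean compound activation plus 3 SD, cut at about 16% in these data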;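 note: peak over basal fluorescence ratio within a 140 s kinetic read after compound addition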
CHO-K1 Ca ag – counter-screen for M1 agonists: effect in parental CHO-K1 cells. Fluo-8 calcium fluorescence; scaled to maximal ATP response, vehicle zero. activation, % at 3 µM. actives 0.48% (n = 360,000); in the data active = activation above about 15%;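 note: untransfected CHO-K1 host cells lacking M1 receptor as counterscreen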
M1 PAM – human M1 muscarinic receptor positive allosteric modulators, primary screen, CHO-K1 cells, Fluo-8 calcium fluorescence, 1536-well. Muscarinic acetylcholine receptor M1 (Homo sapiens), P11229. CHO-K1 hM1, ACh EC20; 0% = ACh EC20, 100% = maximal ACh. activation, % at 3 µM. actives 0.088% (n = 360,000). AID 588819, 2011; in the data active = activation above about 19%, passing the limit was not always enough
An asterisk follows results filed as active; · = no result shown.

SMILES	CHRM1 antagonist	M1 PAM parental	CHO-K1 Ca antag	CHRM1 agonist	CHO-K1 Ca ag	M1 PAM
CC(C)N(C(=O)c1ccc(Cc2cn(C)c3ccccc23)nc1)C(C)C	-7.1	8.6	-1.2	-6.3	0.3	2.6
CC(=O)NNC(=O)C(O)(c1ccccc1)c1ccccc1	-2.8	0.0	17.4	-2.1	3.0	2.7
Cn1c2ccccc2c2n[nH]c(=S)nc21	-7.2	12.1	6.9	-3.5	15.3*	7.9
CCCCn1nc(C(=O)Nc2ccccc2N2CCCC2)c2ccccc2c1=O	-0.4	8.1	-13.9	2.4	0.2	15.0
S=C(Nc1cccnc1)N1CCN(c2ccccc2Cl)CC1	-14.7	13.1	-16.3	-3.2	2.5	13.3
Cc1ccc(NC(=O)CSc2ncnc3ccccc23)cc1S(=O)(=O)N1CCCCCC1	34.4	-3.6	26.6*	-2.7	11.7	-13.1
NC(=O)CC(NC(=O)c1ccc(Br)cc1)c1ccc(N2CCCCCC2)c([N+](=O)[O-])c1 (stereo not given)	-8.4	20.6	-5.9	-2.4	-0.7	12.6
CCN1CCN(c2ncc(C(=O)Nc3cc(Cl)ccc3OC)c3ccccc23)CC1	57.5*	9.7	-5.7	-5.4	0.8	-22.8
Cc1nc2sc(C(c3ccc(Cl)cc3)N3CC(C)OC(C)C3)c(O)n2n1 (stereo not given)	-20.4	0.7	19.9	11.4	0.5	22.9*
O=C(CNC1CCCCCC1)Nc1ccc(S(=O)(=O)NC2CC2)cc1	31.6*	11.8	-27.9	-11.5	4.1	-27.4
O=C(Cn1cnc2c(NCc3ccccc3)ncnc21)NCc1ccccc1	-15.5	7.2	-0.4	0.8	0.5	9.7
O=C1c2cc(Br)ccc2OC2C=CC=CC12 (stereo not given)	-2.1	15.4	-14.8	-10.3	-0.1	-8.8
CCOc1ccc(-n2c(-c3ccc(OC)cc3)c[n+]3c2CCCCC3)cc1	17.0	17.7	11.7	-10.4	1.6	-11.2
COc1ccc(-n2cc(CN(C)C(C)c3ccncn3)c(-c3cccc(F)c3)n2)cc1 (stereo not given)	-15.2	4.7	-15.2	-5.6	1.9	9.6
Cc1ccc(SCC(=O)OCC(=O)N(C)CC(=O)Nc2ccc(F)cc2)cc1C	-7.4	18.3	-15.6	32.5*	45.6*	7.0
Fc1cccc(Cc2c(-c3ccc(Cl)cc3)nc3ccc(Br)cn23)c1	-16.5	10.5	-16.1	-4.7	0.6	-1.9
CC(C)Oc1cc(F)ccc1-c1cc(C(=O)NCc2ccccn2)[nH]n1	-6.4	15.8	-10.7	-6.2	3.0	1.3
COc1cc(/C=C2/SC(=S)N(Cc3ccccc3)C2=O)cc(Cl)c1O	22.9	-19.0	2.5	24.7*	5.9	-3.8
O=c1[nH]cc(NCCNc2ncc(C(F)(F)F)cc2Cl)c(=O)[nH]1	-2.1	3.9	3.3	-2.8	0.0	9.8
Cn1c(/C(C#N)=C/c2ccc(-c3ccc(S(N)(=O)=O)cc3)o2)nc2ccccc21	30.0	14.1	17.5	1.1	21.7*	-14.9
CC(C)(C#CC(O)(c1ccccc1)c1ccccc1)N1CCCC1	99.2*	-10.1	2.9	-4.5	0.2	-22.6
CCCCn1nc(C(=O)N(C)C2CCCCC2)c2ccccc2c1=O	3.9	-3.1	-5.0	-0.6	-0.3	0.8
C=CCc1c(O)c(CC)cc2c(C)cc(=O)oc12	-7.8	10.1	-2.3	-7.3	0.0	16.7
COc1ccc(C(=O)OCC(=O)NC(=O)NC2CCCC2)cc1OC	-13.3	9.1	-21.3	-0.8	1.1	9.4
COc1ccc(C(C(=O)NC2CCCC2)N(CCCO)C(=O)c2snc(C(N)=O)c2N)cc1 (stereo not given)	-10.6	-0.2	-10.3	-0.2	0.5	3.7
SMILES	CHRM1 antagonist	M1 PAM parental	CHO-K1 Ca antag	CHRM1 agonist	CHO-K1 Ca ag	M1 PAM
O=C(CCN=C1NS(=O)(=O)c2ccccc21)OCc1nnc(-c2ccccc2)o1	-6.4	0.3	-4.6	-0.9	0.3	7.3
CC1CCCN(CCCNC(=O)c2ccc3c(c2)N(Cc2ccc(F)cc2)C(=O)c2ccccc2S3=O)C1 (stereo not given)	42.4*	-13.2	-15.7	-5.9	0.2	-23.0
CN(C)/C=N/C(=S)Nc1cc(Cl)cc(Cl)c1	1.1	4.1	9.8	-3.6	18.4*	1.1
COc1ccccc1C(=O)NC(CCSC)C(=O)OC(C)C(=O)NC1CC1 (stereo not given)	-3.1	5.4	-3.2	-2.8	0.9	6.8
COc1ccccc1C(CNC(=O)COc1ccccc1C)N1CCCC1 (stereo not given)	58.8*	-7.0	2.6	-7.8	-0.1	-26.7
CCCCNc1c(-c2ccc(OC)c(Sc3ccc(OC)cc3)c2)nc2cnccn12	7.2	-11.5	3.5	-0.5	1.6	-2.7
O=C(Nc1cc(C(F)(F)F)ccc1N1CCOCC1)C1CCCO1 (stereo not given)	-4.3	17.1	-10.7	-3.8	0.7	6.0
CC1CC(C)CN(CC(=O)N2CCCc3c2c(=O)oc2ccc(OCc4ccccc4)cc32)C1 (stereo not given)	1.2	21.4	-8.1	-5.8	0.0	-9.3
CCc1noc(C)c1C(=O)NNC(=O)COc1ccc(Br)cc1	-8.1	-3.3	2.0	-2.7	-0.1	3.6
CCOc1ccc(NCc2cccn2-c2nnc(N3CCC(C(=O)NCCCN4C(C)CCCC4C)CC3)s2)cc1 (stereo not given)	77.8*	21.7	-10.4	-6.1	0.7	-22.2
O=C(Oc1cccc(Nc2ncnc3ccccc23)c1)c1ccccc1Cl	25.0*	0.6	24.7*	2.6	8.4	-15.2
N#Cc1cnn(CC2CCCCC2)c1N	0.5	-7.8	30.2*	-4.0	-0.1	1.3
CC(C)c1ccccc1NC(=O)C1CCCN(C(=O)c2ccc(Cl)cc2)C1 (stereo not given)	-3.6	-2.6	-5.6	-0.9	2.2	0.4
O=C(c1ccc(COc2ccc(Br)cc2)o1)N1N=C(C(F)F)CC1(O)C(F)F (stereo not given)	33.0*	6.6	-22.5	-7.0	3.8	-25.2
COc1ccc(NC(=S)N(CCCN2CCCC2)Cc2cccs2)cc1	55.2*	17.4	-15.9	-8.1	1.1	-22.6
Cc1ccc(NC(=O)N(CCCN2CCOCC2)Cc2cccs2)cc1C	-31.4	19.6	-14.4	-3.1	0.2	32.4*
COc1cc(C2C=C(c3cccs3)Nc3ncnn32)cc(OC)c1OC (stereo not given)	7.9	-2.1	3.5	12.2	19.7*	-1.8
COc1ccc(NC(=O)Nc2ccc3c(c2)N(C)C(=O)CS3)cc1Cl	22.9	-1.6	28.1*	2.7	7.3	-10.2
